# Compounds with a hit are over-represented: about 4% of the library has one in this group of screens.
# Wnt bcat act = activators of Wnt/beta-catenin signaling. 1.2% of 300,000 active. Wnt/beta-catenin reporter cell assay, activator, plate reader. activation, % at 9.35 µM; in the data active = activation above about 30%, passing the limit was not always enough; inconclusive = no clear call, values can overlap the other calls;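 also: 0% = neutral control wells and 100% = positive control wells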
# MITF TRPM1 inh = inhibitors of MITF-driven TRPM1 promoter in melanoma cells; SK-MEL-5 TRPM1 promoter luciferase, 24 h; inhibition, % at 12.5 µM; 0.83% of 330,000 active; AID 488899;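 active = mean inhibition across replicates of 60% or more, whatever share of single replicates reaches that level; inconclusive = some that reach 60%, reason not given; inactive = mean inhibition across replicates below 60%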
# EWS-Fli inh = inhibitors of EWS/Fli oncoprotein transcriptional activity | A673 NR0B1-luciferase reporter, viability-normalised | inhibition, % at 12.6 µM | 0.67% of 350,000 active | AID 651661;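 active = mean inhibition of at least 50% after viability correction, with every replicate also passing that limit; inconclusive = mean reaches 50% but only one of two replicates passes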;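 also: firefly luciferase signal divided by Alamar Blue viability fluorescence both relative to DMSO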
# PAX8 inh HTS = inhibitors of PAX8 transcriptional activity in RMG-I cells. RMG-I TPO-luciferase reporter, SteadyGlo, 24 h. inhibition, % at 12.6 µM. 1.2% of 360,000 active;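 active = mean replicate inhibition at least 60% with every replicate also reaching 60%; inconclusive = only one of the two criteria is met; inactive = mean below 60% and not all replicates reaching 60%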;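 also: luciferase light reporting Pax8 driven TPO promoter activity; plate controls were median of neutral control wells for no effect and mitoxantrone controls for full effect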
# MITF TRPM1 HTS = increases MITF-driven TRPM1 promoter luciferase signal; SK-MEL-5 TRPM1-promoter luciferase, 24 h; % of positive control, neutral wells = 0; activation, % at 12.5 µM; 0.75% of 300,000 active; AID 588334;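 active = mean activation of at least 80% with every replicate also reaching 80%; inconclusive = mean reaches 80% but some replicate falls short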;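 also: 0% = neutral control wells and 100% = parthenolide positive control wells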
# esBAF inh = inhibitors of esBAF chromatin remodeling in mouse ES cells. 2% of 350,000 active. AID 602393. Bmi1-luciferase knock-in reporter, 24 h; 100% = twice the neutral-well signal. reporter increase, % at 12.5 µM; in the data active = activation above about 40%; inconclusive = no clear call, values can overlap the other calls;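 also: 0% = median of the plate's neutral control wells and 100% = double that signal; a rise in the Bmi1 reporter signal indicates esBAF inhibition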
# * hit, by the source's call; ? = inconclusive; . = no result shown; ! = not active in a repeat.
SMILES,Wnt bcat act,MITF TRPM1 inh,EWS-Fli inh,PAX8 inh HTS,MITF TRPM1 HTS,esBAF inh
CCCc1cc(NCCCn2ccnc2)n2nc(C)c(-c3ccccc3)c2n1,32*,1,30,-31,-3,.
Cn1c(SCc2ccc(F)cc2)nnc1-c1cccs1,22,-95,-66,.,86*,.
CCn1c(COc2cccc(C)c2)nc2ccccc21,4,-25,.,.,26,13
O=C(NCCc1ccccc1)c1noc2c1CCCCC2,.,-105,.,.,107*,50*
COc1ccc(NC(=O)Nc2ccc3c(c2)CC(=O)N([C@H](C)CO)C[C@H](C)[C@@H](CN(C)Cc2ccc(-c4ccccc4)cc2)O3)cc1,.,.,15,68*,.,0
COCC(=O)N(C)C[C@H]1Oc2ncc(-c3ccccc3F)cc2C(=O)N([C@@H](C)CO)C[C@@H]1C,.,.,-7,-10,.,-1
Cc1cc(C(=O)Nc2cccc(C(=O)O)c2)c(C)o1,.,7,.,.,-6,-7
COc1ccc(NC(=O)CCCn2c(=O)oc3ccccc32)cc1Cl,17,-147,-53,-146,154*,.
CCc1ccc(-c2ccc(SCC(=O)NC3CCCC3)nn2)cc1,24,.,-65,-103,.,47*
Fc1ccc2cnc(CCO[C@H]3CCCCO3)cc2c1,17,-38,46,-46,39,-7
COc1ccc(/C=N/NC(=O)c2ccn[nH]2)cc1CSc1ccccn1,0,-30,-94,-181,33,45*
CC(=O)C(Sc1nn(C)c(=S)s1)C(=O)Nc1ccccc1 (stereo unspecified),.,-18,.,.,18,77*
COc1cc2c(c(OC)c1OC)-c1ccc(SC)c(=O)cc1C(NC(=O)c1ccccc1)CC2 (stereo unspecified),-9,40,30,67*,.,.
CCOC(=O)c1ccc(NC(=O)N(CC)CC)cc1,49*,-40,.,-145,39,-29
O=C(C[C@H]1C[C@H]2c3cc(NC(=O)CC4CC4)ccc3O[C@H]2[C@@H](CO)O1)NCc1ccccc1F,.,.,-12,.,.,-1
COc1ccc(S(=O)(=O)N2CCCCN3[C@H](C2)[C@@H](c2ccc(C#CCC(C)C)cc2)[C@@H]3CO)cc1,.,.,8,-2,.,.
Cc1cc(=O)[nH]c(NN=Cc2cc(Br)ccc2O)n1,-5,31,1,17,-27,-45
CN1C(=O)c2cc(NC(=O)Cc3cccs3)ccc2OC[C@@H]2O[C@H](CC(=O)N[C@@H]3CCN(Cc4ccccc4)C3)CC[C@H]21,.,.,1,20,.,-1
C=CCn1c(Sc2ncc([N+](=O)[O-])s2)n[nH]c1=O,-7,82*,37,41,.,.
O=C(C[C@@H]1CC[C@@H](NC(=O)C2CC2)[C@@H](CO)O1)Nc1nccs1,.,.,0,-4,.,-3
O=C(Nc1ccc(Oc2ccc3ccccc3c2)cc1)c1ccco1,.,-23,.,.,11,5
CC(C)NC(=O)N[C@H]1CC[C@@H](CCNC(=O)C2CCCC2)O[C@H]1CO,.,.,-1,0,.,0
O=C(/C=C/Nc1ccccc1C(F)(F)F)c1ccco1,16,-10,-61,-160,12,93*
CC1CCc2c(C(=O)Nc3ccccn3)csc2C1 (stereo unspecified),52*,-70,-61,-175,75,.
C[C@@H]1CN([C@@H](C)CO)C(=O)c2cccc(NS(=O)(=O)c3cn(C)cn3)c2O[C@H]1CN(C)C(=O)Nc1ccc2c(c1)OCO2,.,.,-109,.,.,33
SMILES,Wnt bcat act,MITF TRPM1 inh,EWS-Fli inh,PAX8 inh HTS,MITF TRPM1 HTS,esBAF inh
COc1ccccc1N(CC(=O)Nc1ccc(S(=O)(=O)N2CCOCC2)cc1)S(C)(=O)=O,-1,.,6,10,.,-3
Cc1ccnc(NC(=O)CC(NC(=O)c2ccccc2Cl)c2ccccc2)c1 (stereo unspecified),-4,-56,-87,-31,58,52*
N/C(=N\C(=S)Nc1ccccc1)c1ccccc1,42*,-145,-96,-212,?,82*
CC1=Nc2ccccc2N=C(NC(=O)c2ccccc2)C1c1ccc(Cl)cc1 (stereo unspecified),-3,13,-5,-9,-6,9
Nc1nc(SCc2ccccn2)c2ncn(C3CCCC3)c2n1,0,-9,-12,-80,14,44*
Clc1ccc(Nc2nnc(-c3ccc4c(c3)OCO4)o2)cc1,?,.,-95,-108,.,.
C[C@@H]1CCCCO[C@H](CN(C)Cc2ccncc2)[C@@H](C)CN([C@H](C)CO)C(=O)c2cc(NC(=O)Nc3ccc4c(c3)OCO4)ccc2O1,.,.,3,8,.,-4
COc1ccc(CCNC(=O)COC(=O)c2cccs2)cc1,8,6,-1,83*,-4,1
O=C1C2C3C=CC(C4CC34)C2C(=O)N1/N=C/c1ccc([N+](=O)[O-])o1 (stereo unspecified),-1,75*,21,18,-74,.
COc1cccc2sc(Nc3nc(-c4ccncc4)cs3)nc12,0,-5,63*,-3,5,.
C=CCN1C(=O)[C@@]2(O[C@@H](CCn3cc([C@H](O)c4ccccc4)nn3)[C@H]([Si](C)(C)c3ccc(OC)cc3)[C@H]2C)c2ccccc21,.,.,7,6,.,.
COc1cccc(-c2ccc3n(c2=O)C[C@@H]2[C@@H](CO)[C@H](C(=O)NCCN4CCCCC4)N(C)[C@H]32)c1,.,.,-11,1,.,1
COc1ccccc1NC(=O)c1ccc(COc2ccccc2OC)o1,2,-12,.,.,8,8
Cc1cccc(S(=O)(=O)N[C@@H]2CC[C@H](CCNC(=O)CCN3CCCCC3)O[C@@H]2CO)c1,.,.,0,-6,.,2
Brc1ccc2c(c1)C(C1=NCCN1)c1ccccc1CS2 (stereo unspecified),-6,-6,58*,11,4,.
C[C@H]1CN([C@@H](C)CO)C(=O)c2cc(NC(=O)CCCCCC(=O)Nc3ccccc3N)ccc2O[C@H]1CN(C)S(=O)(=O)c1ccccc1,.,.,22,.,.,.
c1ccc2nc(-c3nc4ccccc4o3)ccc2c1,3,53,.,.,-51,-5
COc1ccccc1NC(=O)N[C@@H]1CC[C@H](CCn2cc(-c3ccccc3OC)nn2)O[C@@H]1CO,.,.,-5,-14,.,5
Cc1cc(NS(=O)(=O)c2ccc(NC(=O)Nc3ccc4c(c3)OCO4)cc2)no1,.,-28,.,.,28,42*

# Assay outcomes: PubChem BioAssay, Broad Institute
